Measured values: PubChem BioAssay (NCI)
The panel holds about 83,000 compounds, 20% with a hit somewhere; the sample as a whole holds those more often.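 Testing used 96-well plates and a 48-hour single-concentration exposure. Example: -40 means 40% of the starting cells died.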 Values without a mark were called inactive. The source made the active and inactive calls. The calls were made as follows: active = growth percent below 10; inactive = the rest.

Tested on: MDA-MB-468 breast
Experiment: NCI-60 one-dose screen, 48 h (100 = growth as untreated, 0 = no growth, -100 = all killed)
Conditions: 10 µM unless noted

Work on COc1ccc(-c2cc(Cc3cccs3)c(=O)n(Cn3cncn3)n2)cc1 yielded a growth of 102%.
For COc1cc2c3c(c4c5ccccc5[nH]c4c2c(OC)c1OC)C(=O)N(CCN1CCCCC1)C3=O, the growth was 63.7%.
In the case of COC1=CC2C=C(C3N(c4ccccc4)NC(=O)[C@@H]4CCCN34)C(=O)NC2C=C1 (stereo not given in full), the growth is reported as 114%.
With Clc1ccc([C@@H]2C[C@@H]3Cc4cc(Br)c5ccccc5c4N2O3)c(Cl)c1 the growth was 59.2%.
COc1cc2cc3cc4cc(OC)c(OC)cc4c(C)[n+]3cc2cc1OC (tested in a mixture with another compound) showed a growth of 44%.
Compound CN(C)Cc1ccc(NC(=O)c2cncc(C#Cc3cnc(N)c4ncccc34)c2)cc1C(F)(F)F has a growth of 84%.
O=Nc1c(O)c(Cl)cc2ccccc12 was tested, and the growth was -7.81% (active).
CCCC(O)Cn1ncc(C(=O)OCC)c1NC(=O)NCc1cccc(C(F)(F)F)c1 (stereo not given) showed a growth of 79.3%.
With CCOc1ccc(-n2nc(C(=O)NCc3ccccc3OC)nc2-c2cc(OC)c(OC)c(OC)c2)cc1 the growth was 72.4%.
With CC(C)(C)OC(=O)N1CCN(c2ccc(N)cc2)C(=O)C1 the growth was 111%.
In the case of COc1cc(Cl)cc(-c2nn(C(=O)NS(=O)(=O)c3ccccc3)cc2-c2ccncc2)c1, the growth is reported as 89%.
For COc1cc(/C=N/NC(=O)c2ccccc2Nc2cccc(C(F)(F)F)c2)cc(OC)c1OC, the growth was -20.8% (active).
Work on N#CC(C#N)N=Nc1ccc(Cl)cc1Cl yielded a growth of 58.8%.
With O=C(CSc1nnc(-c2ccc(Cl)cc2)n1-c1ccccc1)Nc1cccc(F)c1 the growth was 17.2%.
Compound FC(F)(F)c1[nH]ncc1-c1nc2ccc3n[nH]c(C#Cc4cccnc4)c3c2c2c1CCCC2 has a growth of 73.9%.
Work on CCOC(=O)c1ccoc1 yielded a growth of 95.7%.
Compound O=C(Nc1cccc([N+](=O)[O-])c1)c1cccc(C(=O)Nc2cccc([N+](=O)[O-])c2)c1 has a growth of 67.1%.
CCCCC(=O)Nc1nc2ccc(SCCC)cc2s1 was tested, and the growth was 20%.
Work on COc1cc(-c2nn(-c3ccc(C(=O)O)cc3)cc2C(=O)O)ccc1O yielded a growth of 103%.
Work on COc1ccc2c(c1)oc1c(C)c3c(c(C)c12)C(=O)N(CCN1CCOCC1)C3=O yielded a growth of 106%.
In the case of Cc1ccc(C(=O)C2C(=O)C3CCC2C3)cc1 (stereo not given), the growth is reported as 100%.
With CONC1=Nc2cc(NC(N)=NCc3ccccc3)c(N(C)C3CCCCC3)cc2OC1 the growth was -23.4% (active).
Compound COc1cc(/C=C/c2ccccc2)cc(OC)c1 has a growth of 103%.
C=CC(=O)Nc1cccc(-c2nc(SC)nc(NCCc3ccc(OC)c(OC)c3)c2C#N)c1 gave a growth of 19.2%.
CCOC(=O)c1c(C)nc2ccccc2c1/C=C/c1ccccc1 gave a growth of 24.7%.
CCCCCSc1ccc2nc(NC(=O)OCC)sc2c1 was tested, and the growth was -10.5% (active).
Work on CCO/C=N/C1=C(C#N)C(c2ccc(Cl)cc2)c2sc3c(F)cccc3c2O1 (stereo not given) yielded a growth of 54.3%.
Work on CC(=O)c1nc2ccccc2n1CCNC(N)=O yielded a growth of 60.8%.
For Cc1ccsc1C(=O)CC(=O)C(F)(F)C(F)(F)C(F)(F)F, the growth was 112%.
In the case of CCCCS(=O)(=O)Oc1ccc(-c2nc(C)c(C(=O)OCC)s2)cc1C=O, the growth is reported as 52.1%.
CCOC(=O)c1[nH]c(=O)c2c(C)nc(-c3ccccc3)cc2c1O gave a growth of 92.9%.
For COc1cc(-c2nnc(-c3c(-c4ccc(F)cc4)nc4ccccn34)o2)cc(OC)c1OC, the growth was 99.4%.
COc1ccc(-c2cc(-c3ccc(OC)cc3)nc(NCCCNc3ccnc4cc(Cl)ccc34)n2)cc1 showed a growth of 74.8%.
For NC(=O)c1c(NC(=O)c2cccc(C(F)(F)F)c2)sc2c1CCC(=O)C2, the growth was -38.1% (active).
Work on CC(C)C(=O)Nc1ccc(-c2nc(-c3cccc(O)c3)c(-c3ccnc(Br)c3)[nH]2)cc1 yielded a growth of 15.1%.
For O=C(/C=C/c1sc(Cl)nc1Cl)c1ccccc1, the growth was 55.3%.
COc1cc2nc(-c3ccc(C(F)(F)F)cc3)cc(OCCCN3CCCC3)c2cc1OC showed a growth of 43.8%.
With NCCNc1nc(Nc2ccc(-c3nc4ccccc4[nH]3)cc2)c2cn[nH]c2n1 the growth was 57.2%.
In the case of COc1ccc(CN2CCC(N3CCCC3=O)c3cc(Cl)ccc32)cc1 (stereo not given), the growth is reported as 114%.
Cn1cc(-c2cc(N)n3nc(-c4cn(C)c5ccc(F)cc45)cc3n2)c2cc(F)ccc21 showed a growth of 12.3%.
